Laboratory results taken from PubChem BioAssay.
Results filed as inconclusive are left out. Calls of active or inactive are those of the source.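 Rule for the calls, unless noted: active = percent response above a set limit, the screen-wide mean plus 3 SD (cut at about 130% in these data); inactive = the rest.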

Legend:
[1] = rapamycin-like changes in RPL19A-GFP expression – cell-based, S. cerevisiae, multiplex flow cytometry, primary screen (AID 1862; in the data active = percent of DMSO control GFP below about 86%;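 note: lower values mimic rapamycin by blocking the RPL19A rise seen in DMSO cells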); conditions: S. cerevisiae RPL19A-GFP strain, flow cytometry fluorescence, 3 h; at 10 µM; stronger effect = lower value
[2] = TOR pathway GLN3 branch reporter MEP2-GFP changes – S. cerevisiae, multiplex flow cytometry, primary screen (AID 1867;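 active = GFP response, as percent of the DMSO control, above the screen-wide mean plus 3 SD, about 139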;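 note: median GFP channel fluorescence of barcode-gated MEP2-GFP cells measured by flow cytometry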); conditions: S. cerevisiae MEP2-GFP strain, 3 h, at 10 µM, stronger effect = higher value, 100% means same as DMSO wells
[3] = TOR pathway RTG branch CIT2 reporter changes – S. cerevisiae, GFP fusion, multiplex flow cytometry, primary screen (AID 1870);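 note: barcoded CIT2-GFP strain pooled with four other GFP strains with rapamycin as positive control; median GFP fluorescence per well over plate mean of DMSO wells so 100% = DMSO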; conditions: S. cerevisiae CIT2-GFP expression, 3 h, at 10 µM, stronger effect = higher value
[4] = TOR pathway LAP4-GFP level changes – S. cerevisiae, multiplex flow cytometry, primary screen (AID 1873;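 active = GFP signal, as percent of the solvent control, above the screen mean plus 3 SD, about 149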); conditions: S. cerevisiae LAP4-GFP expression, 3 h, at 10 µM, stronger effect = higher value
[5] = yeast AGP1-GFP level changes, GLN3 branch – cell-based, multiplex flow cytometry, S. cerevisiae, primary screen (AID 1887;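 active = GFP signal above the screen-wide mean plus 3 SD, that is over about 124.5% of the solvent control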;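 note: AGP1-GFP fusion strain of S. cerevisiae within a five-strain barcoded multiplex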); conditions: 3 h, at 10 µM, stronger effect = higher value
[6] = reduced mouse 2C T cell binding to pMHC/ICAM-1 vesicles – MLPCN validation set, flow cytometry, LFA-1/ICAM-1 modulator project, pilot screen (AID 2523;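 active = response below a set limit, under 55% cells CD8-positive and vesicle-bound, and CD8 cells' 90th-percentile brightness under 279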;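 for vesicle binding response: mean PE anti-B7-1 fluorescence of CD8+ cells relative to row control; 100% = QL9-loaded vesicles with DMSO vehicle in the same plate row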); conditions: 2C mouse CD8+ T cells, at 7 µM, stronger effect = lower value; double positive events: measured here: CD8+/vesicle+ event percentage
[7] = target: Integrin beta-1 (Homo sapiens) + Integrin alpha-4 (Homo sapiens) (UniProt P13612+P05556); assay: alpha4beta1 integrin LIBS antibody binding reduction – U937 cells, HUTS-21 mAb, flow cytometry, validation set, VLA-4 allosteric modulator project, pilot screen (AID 2674;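 active = inhibition above 50%, about 3 SD of the validation set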;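 note: antibody binding induced by the VLA-4 ligand LDV present at three times its Kd; 0% = LDV ligand with antibody and no compound and 100% = antibody without LDV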); conditions: HUTS-21 LIBS mAb binding, at 6.7 µM, stronger effect = higher value, binding induced by LDV ligand
[8] = calorie-restriction mimetic ROS inhibitors, yeast – validation compound set, pilot screen (AID 2706;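 active = superoxide response below 65% of plate, a cut near 3 SD across the whole screen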;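 note: yeast exposed to compound for one week at 30 degrees C before staining; 100% = mean of all compound wells on the same plate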); conditions: S. cerevisiae aging, superoxide DHE fluorescence; at 10 µM; stronger effect = lower value
[9] = target: Beta-adrenergic receptor kinase 1 (Homo sapiens) (UniProt P25098); assay: GRK2 binders displacing RNA aptamer, biochemical, validation, human GRK2, bead flow cytometry (AID 488806;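 active = aptamer binding inhibition above 30%, about 3 SD of noise from non-fluorescent compounds; inactive = inhibition at or below 30%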); conditions: bead-bound GRK2, FAM-aptamer displacement, at 10 µM, stronger effect = higher value
[10] = target: Beta-2 adrenergic receptor (Homo sapiens) (UniProt P07550); assay: agonist-induced loss of surface beta2AR – cell-based, FAP fluorogen, flow cytometry, validation set, pilot screen (AID 504459;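 active = percent response above 42, roughly 3 SD of non-fluorescent test compounds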;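 note: agonist-driven loss of surface beta2AR via internalization measured by FAP dye flow cytometry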); conditions: Am2.2-beta2AR cells, at 10 µM, stronger effect = higher value
[11] = target: AP-2 complex subunit beta (Homo sapiens) (UniProt P63010); assay: beta-arrestin/AP2 interaction blockers – biochemical, validation set, GST-AP2 beads, flow cytometry, pilot screen (AID 504541;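 active = inhibition above 54%, about 3 SD of non-fluorescent compounds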;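 note: AP2 carries R879A mutation and is captured from E. coli lysate; bead-bound FITC arrestin peptide fluorescence measuring arrestin peptide binding to AP2; 0% = DMSO wells and 100% = excess unlabeled arrestin peptide control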); conditions: FITC arrestin peptide, at 10 µM, stronger effect = higher value, AP2 beta2 appendage fragment, R879A mutant
[12] = cytosolic pH regulators acting via V-ATPase – S. cerevisiae, pHLuorin, HTS validation (AID 504600; in the data active = response above about 15%;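 note: plate controls were DMSO for no effect and reference compound for full effect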); conditions: V-ATPase proton transport, at 10 µM, stronger effect = higher value
[13] = test system: anti-desmoglein-3 scFv antibody binding to human DSG3; assay: blockers of pathogenic pemphigus antibody–desmoglein-3 binding – biochemical, validation compound set, bead-based, flow cytometry, pilot screen (AID 588368;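 active = binding below the plate cutoff, the plate median minus 3 SD, with a reading above zero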;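 note: signal is the median channel fluorescence of bead-bound GFP antibody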); conditions: Protein G beads, DSG3-Fc, scFv-GFP binding, at 10 µM, stronger effect = lower value
[14] = Nile Red efflux blockade in pump-expressing yeast – validation compound set, multiplex, phenotypic, pilot screen (AID 588506;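 active = efflux inhibition above 0.42, the validation set average plus 4 SD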;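 note: Nile Red retained in cells so higher fluorescence means more efflux inhibition; 0 = negative control wells and 1 = enniatin B 25 µM full block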); conditions: S. cerevisiae pump-expressing triplex, Nile Red efflux flow cytometry; at 10 µM; stronger effect = higher value; the pumps come from Candida albicans
[15] = target: ATP-binding cassette sub-family B member 6 (Homo sapiens) (UniProt Q9NP58); assay: blockers of ABCB6-driven porphyrin uptake – K562-ABCB6 cells, flow cytometry, validation set, pilot screen (AID 588550;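 active = inhibition above the screen-wide mean plus 3 SD, about 51%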;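 note: 0% = DMSO wells and 100% = benzethonium chloride 70 µM positive control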); conditions: K562-ABCB6 porphyrin accumulation, 1 h, at 10 µM, stronger effect = higher value
[16] = AML differentiation inducers, ER-HoxA9 marrow cells – cell-based, GFP/MAC1 double positive, flow cytometry, validation set, primary screen (AID 588685;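 active = differentiation response of at least 50%, scaled between solvent and reference control, from cells with both markers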;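 note: compound exposure lasts four days before antibody staining and flow analysis; 0% = DMSO wells and 100% = 5 µM fulvestrant positive control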); conditions: stronger effect = higher value, normalized: vehicle 0, fulvestrant 100

Sequence of Integrin beta-1 (Homo sapiens) + Integrin alpha-4 (Homo sapiens) (P05556 whole entry, looked up): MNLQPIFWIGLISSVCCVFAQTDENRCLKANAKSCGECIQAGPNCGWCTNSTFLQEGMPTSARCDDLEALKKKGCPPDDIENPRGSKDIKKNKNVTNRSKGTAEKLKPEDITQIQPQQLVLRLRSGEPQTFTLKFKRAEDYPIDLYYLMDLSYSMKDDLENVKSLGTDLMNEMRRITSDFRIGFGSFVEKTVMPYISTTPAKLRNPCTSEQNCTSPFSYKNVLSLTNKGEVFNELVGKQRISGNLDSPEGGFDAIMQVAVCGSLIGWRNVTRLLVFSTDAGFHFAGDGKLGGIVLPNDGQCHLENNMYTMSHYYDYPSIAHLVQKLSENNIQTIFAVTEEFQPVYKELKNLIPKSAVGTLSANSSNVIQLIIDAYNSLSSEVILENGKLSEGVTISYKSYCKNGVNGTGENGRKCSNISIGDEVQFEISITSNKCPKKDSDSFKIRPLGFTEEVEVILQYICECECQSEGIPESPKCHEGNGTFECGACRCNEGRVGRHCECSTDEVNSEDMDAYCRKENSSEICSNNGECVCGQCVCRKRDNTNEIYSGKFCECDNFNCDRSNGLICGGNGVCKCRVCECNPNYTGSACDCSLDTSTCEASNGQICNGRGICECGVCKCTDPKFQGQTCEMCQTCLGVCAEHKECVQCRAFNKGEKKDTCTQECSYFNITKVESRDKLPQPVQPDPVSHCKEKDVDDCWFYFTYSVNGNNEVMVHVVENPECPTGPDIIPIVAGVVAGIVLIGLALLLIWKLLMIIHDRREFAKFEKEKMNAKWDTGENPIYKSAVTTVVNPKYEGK
Sequence of Integrin beta-1 (Homo sapiens) + Integrin alpha-4 (Homo sapiens) (P13612 whole entry, looked up): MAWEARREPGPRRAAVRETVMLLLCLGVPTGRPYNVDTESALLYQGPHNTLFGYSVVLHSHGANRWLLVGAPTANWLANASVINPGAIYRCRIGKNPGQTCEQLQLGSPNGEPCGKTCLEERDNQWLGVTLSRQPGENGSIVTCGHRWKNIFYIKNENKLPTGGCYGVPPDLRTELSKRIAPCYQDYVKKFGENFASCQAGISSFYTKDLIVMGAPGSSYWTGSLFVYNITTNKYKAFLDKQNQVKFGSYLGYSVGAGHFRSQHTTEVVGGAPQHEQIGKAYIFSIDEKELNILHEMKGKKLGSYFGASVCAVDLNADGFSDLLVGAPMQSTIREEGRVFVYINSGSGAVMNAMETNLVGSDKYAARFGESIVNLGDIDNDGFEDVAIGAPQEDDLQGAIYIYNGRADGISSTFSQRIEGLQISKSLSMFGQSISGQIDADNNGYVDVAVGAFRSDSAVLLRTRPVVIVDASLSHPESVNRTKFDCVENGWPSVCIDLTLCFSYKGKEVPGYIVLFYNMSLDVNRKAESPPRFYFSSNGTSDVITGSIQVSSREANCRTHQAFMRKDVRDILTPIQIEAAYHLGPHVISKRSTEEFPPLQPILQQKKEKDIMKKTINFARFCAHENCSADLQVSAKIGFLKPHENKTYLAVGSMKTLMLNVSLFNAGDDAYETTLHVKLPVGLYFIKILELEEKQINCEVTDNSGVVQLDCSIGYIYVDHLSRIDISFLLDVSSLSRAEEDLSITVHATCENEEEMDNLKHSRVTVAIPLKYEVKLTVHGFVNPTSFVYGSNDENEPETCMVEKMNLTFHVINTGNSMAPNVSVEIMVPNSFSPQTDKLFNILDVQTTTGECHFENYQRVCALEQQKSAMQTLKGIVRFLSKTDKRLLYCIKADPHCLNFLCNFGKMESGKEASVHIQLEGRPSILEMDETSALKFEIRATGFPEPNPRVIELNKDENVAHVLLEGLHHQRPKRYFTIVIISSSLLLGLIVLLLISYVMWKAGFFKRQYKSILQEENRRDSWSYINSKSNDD
Sequence of AP-2 complex subunit beta (Homo sapiens) (P63010 whole entry, looked up, the tested form may be a part, one chain of several): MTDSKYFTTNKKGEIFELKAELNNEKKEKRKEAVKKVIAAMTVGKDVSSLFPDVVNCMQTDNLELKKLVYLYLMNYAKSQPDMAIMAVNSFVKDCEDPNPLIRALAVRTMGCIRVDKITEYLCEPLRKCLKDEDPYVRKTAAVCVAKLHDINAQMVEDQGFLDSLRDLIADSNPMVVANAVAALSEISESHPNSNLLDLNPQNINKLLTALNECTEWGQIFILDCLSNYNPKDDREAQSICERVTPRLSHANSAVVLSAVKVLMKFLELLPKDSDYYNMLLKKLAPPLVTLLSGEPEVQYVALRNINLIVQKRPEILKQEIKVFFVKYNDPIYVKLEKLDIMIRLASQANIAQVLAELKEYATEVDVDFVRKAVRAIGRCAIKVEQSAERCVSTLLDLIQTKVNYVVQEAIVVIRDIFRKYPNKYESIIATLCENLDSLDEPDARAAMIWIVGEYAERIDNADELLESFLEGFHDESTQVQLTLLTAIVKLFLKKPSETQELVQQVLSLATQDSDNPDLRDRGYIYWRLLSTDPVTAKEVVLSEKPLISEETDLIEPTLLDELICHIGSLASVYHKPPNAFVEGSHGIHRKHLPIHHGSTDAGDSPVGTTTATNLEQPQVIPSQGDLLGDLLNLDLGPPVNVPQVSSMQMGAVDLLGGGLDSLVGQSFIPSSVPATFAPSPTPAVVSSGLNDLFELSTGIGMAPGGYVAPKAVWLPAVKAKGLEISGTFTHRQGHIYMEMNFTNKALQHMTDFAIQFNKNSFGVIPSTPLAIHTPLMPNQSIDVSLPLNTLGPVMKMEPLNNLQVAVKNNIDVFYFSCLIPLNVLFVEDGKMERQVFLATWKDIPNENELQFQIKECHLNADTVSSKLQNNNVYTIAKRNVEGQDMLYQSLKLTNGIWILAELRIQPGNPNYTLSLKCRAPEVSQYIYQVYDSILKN
Sequence of Beta-adrenergic receptor kinase 1 (Homo sapiens) (P25098 whole entry, looked up): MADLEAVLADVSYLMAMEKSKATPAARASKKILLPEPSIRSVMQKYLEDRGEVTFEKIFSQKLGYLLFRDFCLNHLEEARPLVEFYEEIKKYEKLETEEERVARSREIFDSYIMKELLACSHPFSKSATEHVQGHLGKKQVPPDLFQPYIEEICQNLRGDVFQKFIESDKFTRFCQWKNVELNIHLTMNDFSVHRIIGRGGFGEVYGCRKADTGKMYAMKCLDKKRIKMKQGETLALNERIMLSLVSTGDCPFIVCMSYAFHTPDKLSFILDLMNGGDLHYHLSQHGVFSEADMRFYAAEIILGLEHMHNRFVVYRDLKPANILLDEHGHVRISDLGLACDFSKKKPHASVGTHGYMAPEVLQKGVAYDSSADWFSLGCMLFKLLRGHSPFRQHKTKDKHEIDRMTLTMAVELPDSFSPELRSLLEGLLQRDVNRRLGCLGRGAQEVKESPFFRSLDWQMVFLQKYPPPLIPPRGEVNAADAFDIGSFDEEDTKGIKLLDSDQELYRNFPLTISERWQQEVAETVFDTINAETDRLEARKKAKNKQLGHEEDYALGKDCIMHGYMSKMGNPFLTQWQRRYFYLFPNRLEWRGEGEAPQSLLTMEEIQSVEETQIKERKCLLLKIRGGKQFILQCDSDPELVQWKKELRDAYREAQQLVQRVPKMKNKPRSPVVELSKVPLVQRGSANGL
Sequence of Beta-2 adrenergic receptor (Homo sapiens) (P07550 whole entry, looked up): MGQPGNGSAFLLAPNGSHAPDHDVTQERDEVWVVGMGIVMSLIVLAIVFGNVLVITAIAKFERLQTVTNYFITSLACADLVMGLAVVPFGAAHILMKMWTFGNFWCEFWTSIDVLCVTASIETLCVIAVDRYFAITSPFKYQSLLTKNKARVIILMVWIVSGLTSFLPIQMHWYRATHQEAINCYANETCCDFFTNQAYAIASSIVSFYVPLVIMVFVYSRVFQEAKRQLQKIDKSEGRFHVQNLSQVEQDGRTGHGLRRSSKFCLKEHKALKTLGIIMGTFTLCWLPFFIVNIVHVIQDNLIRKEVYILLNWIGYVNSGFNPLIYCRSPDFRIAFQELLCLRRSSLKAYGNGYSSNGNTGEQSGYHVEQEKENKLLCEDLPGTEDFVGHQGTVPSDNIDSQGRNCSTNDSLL
Sequence of ATP-binding cassette sub-family B member 6 (Homo sapiens) (Q9NP58 whole entry, looked up): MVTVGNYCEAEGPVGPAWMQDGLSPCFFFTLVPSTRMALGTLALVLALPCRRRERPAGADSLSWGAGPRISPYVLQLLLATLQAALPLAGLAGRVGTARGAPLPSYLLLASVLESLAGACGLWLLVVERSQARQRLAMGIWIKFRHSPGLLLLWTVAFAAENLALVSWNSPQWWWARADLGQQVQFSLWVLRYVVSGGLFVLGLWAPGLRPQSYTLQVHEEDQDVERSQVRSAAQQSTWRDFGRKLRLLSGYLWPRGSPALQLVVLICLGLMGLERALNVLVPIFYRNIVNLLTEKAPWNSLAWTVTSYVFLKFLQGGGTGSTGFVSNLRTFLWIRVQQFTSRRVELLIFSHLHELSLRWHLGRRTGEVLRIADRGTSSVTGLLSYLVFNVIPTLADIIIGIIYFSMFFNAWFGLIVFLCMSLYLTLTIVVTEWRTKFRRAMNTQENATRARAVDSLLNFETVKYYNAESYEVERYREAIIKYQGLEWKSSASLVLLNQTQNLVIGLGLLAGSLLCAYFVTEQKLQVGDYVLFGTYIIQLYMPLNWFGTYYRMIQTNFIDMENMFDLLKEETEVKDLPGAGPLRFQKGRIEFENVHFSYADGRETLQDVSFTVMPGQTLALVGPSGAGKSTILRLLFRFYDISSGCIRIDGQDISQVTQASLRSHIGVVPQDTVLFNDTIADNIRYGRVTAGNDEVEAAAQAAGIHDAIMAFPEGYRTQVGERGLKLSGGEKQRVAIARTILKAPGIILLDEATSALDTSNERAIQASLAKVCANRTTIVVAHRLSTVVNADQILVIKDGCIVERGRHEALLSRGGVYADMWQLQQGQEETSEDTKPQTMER

N/C(=N\OC(=O)/C=C/c1ccccc1)c1ccc(Br)cc1
inactive: percent of DMSO control GFP [1] 103% | GFP response vs DMSO [2] 106% | percent response of DMSO control [3] 107% | GFP response vs DMSO [4] 101% | GFP response, % of DMSO [5] 94.2% | vesicle binding response [6] 195% | inhibition [7] -3.57% | superoxide response (% of plate) [8] 107% | aptamer binding inhibition [9] 3% | response [10] 0.58% | inhibition [11] 40.4% | response [12] -3.5% | binding (% of control) [13] 100% | efflux inhibition (fraction of control) [14] -0.01 | inhibition [15] 13% | differentiation response [16] -3.67%
65%: double positive events [6]

CCCNC(C)C(=O)Nc1ccccc1C (stereo not drawn)
inactive: percent of DMSO control GFP [1] 100% | GFP response vs DMSO [2] 101% | percent response of DMSO control [3] 101% | GFP response vs DMSO [4] 92.6% | GFP response, % of DMSO [5] 103% | vesicle binding response [6] 130% | inhibition [7] -15.8% | superoxide response (% of plate) [8] 96.4% | aptamer binding inhibition [9] 2% | response [10] 2.61% | inhibition [11] -0.33% | response [12] 4.59% | binding (% of control) [13] 102% | efflux inhibition (fraction of control) [14] -0.16 | inhibition [15] -3% | differentiation response [16] -7.5%
60.4%: double positive events [6]

CO[C@H]1C=CO[C@@]2(C)Oc3c(C)c(O)c4c(O)c(c(C=NN5CCN(C)CC5)c(O)c4c3C2=O)NC(=O)C(C)=CC=C[C@H](C)[C@H](O)[C@@H](C)[C@@H](O)[C@@H](C)[C@H](OC(C)=O)[C@@H]1C
inactive: percent of DMSO control GFP [1] 93.3% | GFP response vs DMSO [2] 127% | percent response of DMSO control [3] 93.9% | GFP response vs DMSO [4] 78.7% | GFP response, % of DMSO [5] 98.2% | vesicle binding response [6] 575% | inhibition [7] -46.9% | superoxide response (% of plate) [8] 105% | aptamer binding inhibition [9] 3% | response [10] 9.39% | inhibition [11] -2.48% | response [12] -1.49% | binding (% of control) [13] 99.2% | efflux inhibition (fraction of control) [14] 0.01 | inhibition [15] 12% | differentiation response [16] 2.46%
64.9%: double positive events [6]

CCOc1ccc(C(=O)NC(C)C2COc3ccccc3O2)cc1 (stereo not drawn)
61.2%: double positive events [6]
inactive: percent of DMSO control GFP [1] 99.5% | GFP response vs DMSO [2] 104% | percent response of DMSO control [3] 95.7% | GFP response vs DMSO [4] 110% | GFP response, % of DMSO [5] 106% | vesicle binding response [6] 111% | inhibition [7] 7.4% | superoxide response (% of plate) [8] 108% | aptamer binding inhibition [9] 6% | response [10] -18% | inhibition [11] -0.3% | response [12] -8.02% | binding (% of control) [13] 106% | efflux inhibition (fraction of control) [14] -0.17 | inhibition [15] 1% | differentiation response [16] 4.86%

O=C(NC(=S)N1CCCCC1)c1cccnc1
60.8%: double positive events [6]
inactive: percent of DMSO control GFP [1] 102% | GFP response vs DMSO [2] 95.1% | percent response of DMSO control [3] 97.8% | GFP response vs DMSO [4] 108% | GFP response, % of DMSO [5] 99.4% | vesicle binding response [6] 95.6% | inhibition [7] 11% | superoxide response (% of plate) [8] 89.9% | aptamer binding inhibition [9] -3% | response [10] -0.16% | inhibition [11] -15.4% | response [12] -2.13% | binding (% of control) [13] 93.3% | efflux inhibition (fraction of control) [14] -0.07 | inhibition [15] -15% | differentiation response [16] 21.8%

CCOC(=O)c1cc2c(nc1N)CC(C)(CC)OC2 (stereo not drawn)
active: differentiation response [16] 60%
inactive: percent of DMSO control GFP [1] 101% | GFP response vs DMSO [2] 109% | percent response of DMSO control [3] 91% | GFP response vs DMSO [4] 127% | GFP response, % of DMSO [5] 100% | vesicle binding response [6] 170% | inhibition [7] 9.13% | superoxide response (% of plate) [8] 97.3% | aptamer binding inhibition [9] -1% | response [10] -13.4% | inhibition [11] 38.2% | response [12] -3.65% | binding (% of control) [13] 105% | efflux inhibition (fraction of control) [14] -0.24 | inhibition [15] 3%
61.3%: double positive events [6]

Cc1onc(-c2c(Cl)cccc2Cl)c1C(=O)NC1C(=O)N2C1SC(C)(C)C2C(=O)O (stereo not drawn)
59.6%: double positive events [6]
inactive: percent of DMSO control GFP [1] 99.7% | GFP response vs DMSO [2] 103% | percent response of DMSO control [3] 100% | GFP response vs DMSO [4] 117% | GFP response, % of DMSO [5] 113% | vesicle binding response [6] 207% | inhibition [7] -6.23% | superoxide response (% of plate) [8] 83.9% | aptamer binding inhibition [9] 0% | response [10] -26.4% | inhibition [11] 5.02% | response [12] -4.49% | binding (% of control) [13] 103% | efflux inhibition (fraction of control) [14] 0 | inhibition [15] 3% | differentiation response [16] -12.9%

Cc1ccc(C(=O)Nc2ccccc2C(=O)NC(C(=O)O)C(C)C)cc1 (stereo not drawn)
57.3%: double positive events [6]
inactive: percent of DMSO control GFP [1] 96.7% | GFP response vs DMSO [2] 109% | percent response of DMSO control [3] 89.1% | GFP response vs DMSO [4] 115% | GFP response, % of DMSO [5] 101% | vesicle binding response [6] 175% | inhibition [7] -19.5% | superoxide response (% of plate) [8] 116% | aptamer binding inhibition [9] 3% | response [10] -2.49% | inhibition [11] 10.5% | response [12] 0.12% | binding (% of control) [13] 99.1% | efflux inhibition (fraction of control) [14] -0.06 | inhibition [15] 3% | differentiation response [16] -13.6%

COC(=O)c1ccc(OCCCCN2CC(C)OC(C)C2)cc1 (stereo not drawn)
inactive: percent of DMSO control GFP [1] 104% | GFP response vs DMSO [2] 99.7% | percent response of DMSO control [3] 105% | GFP response vs DMSO [4] 95.9% | GFP response, % of DMSO [5] 102% | vesicle binding response [6] 228% | inhibition [7] -3.77% | superoxide response (% of plate) [8] 106% | aptamer binding inhibition [9] 0% | response [10] 2.87% | inhibition [11] -5.73% | response [12] 2.09% | binding (% of control) [13] 98.3% | efflux inhibition (fraction of control) [14] 0.39 | inhibition [15] 5% | differentiation response [16] -11.9%
63.1%: double positive events [6]
